The structures appear in SMILES notation. Out of some 320,000 compounds screened, about 2,100 (0.66%) were called active. About 53% were inconclusive and are not listed. Calls follow the shape of the dose curve; as a rule, active = well fitted inhibition curve with a large enough effect in the signal ratio, with a control signal flat (not every such curve was filed as active); inconclusive = small, poorly fitted or top-dose-only effect, or effect the other way, or a change in a side signal; inactive = flat fitted curve, though single readings scatter; the % refers to the signal ratio. The entries come from a sample that favours actives as a whole.
Potency is read from the fitted curve at half-maximal effect.

The nature of this test: qHTS Assay for Lipid Storage Modulators in Drosophila S3 Cells.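 As to cell number change: cells counted by Cell Tracker Red CMTPX staining in the red channel.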 The conditions noted are these: BODIPY lipid droplet fluorescence, 18-24 h, cells fed with added oleic acid; cell number change: measured here: cell count max response; series mostly up to 46.1 µM. In a few lines: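 Laser-scanning cytometry quantifies lipid droplet accumulation (500–530 nm total intensity; droplet/cell object ratio) in oleic acid-fed (400 uM added) Drosophila S3 cells treated with a concentration series. 20 uM Triacsin C defined 100% inhibition.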
(In general: In qHTS, concentration-response curves come from the screen itself.)
`CC(=O)N(C)c1ccc(NC(=O)c2ccc([N+](=O)[O-])cc2Cl)cc1`: the Potency result is “inactive” and the cell number change amounted to 1.5%. With `Cc1cc(C)cc(NC(=O)CSc2ccc(-c3ccccn3)nn2)c1`, the Potency entry was “inactive” and the cell number change was 2.31%. In the case of `COc1ccccc1C(=O)N/N=C(\C)CC(=O)Nc1ccc2c(c1)OCCO2`, the Potency was 16.4 µM (active) and the cell number change is 22.4%. Consider `O=C(CSc1ncn[nH]1)N1CCN(S(=O)(=O)c2ccccc2)CC1`, for which the Potency entry was “inactive” and the cell number change is 11.4%. For `O=C(CSC1=NS(=O)(=O)c2cc(F)ccc2N1)Nc1ccccc1F`, the outcome is “inactive [at 0.0737 µM]”. For the compound `Cc1ccc(C(C)(C)C)cc1S(=O)(=O)N1CCC(C(=O)N2CCN(c3ccc(O)cc3)CC2)CC1`, the Potency is 3.66 µM (active) and the cell number change is -13.6%. With `NC(=O)Cn1cc(C(=O)C(=O)N2CCOCC2)c2ccccc21`, the Potency result was “inactive” and the cell number change is -8.62%.

Turning to `CC(=O)c1cccc(NS(=O)(=O)c2ccc(N/C=C/C(=O)c3ccc(F)cc3)cc2)c1`, the Potency entry is “inactive” and the cell number change amounted to -28.4%. For `Cc1ccc(N(CC(=O)NC2CCCCC2)S(=O)(=O)c2c(C)nn(C)c2C)cc1` the same measures were “inactive” and 5.73%. For `Cc1cc(C)nc(OC(C(=O)O)C(OCC(C)C)(c2ccccc2)c2ccccc2)n1` (stereo not drawn) the same measures were 29.1 µM (active) and -23.5%. Regarding `O=C(NCCN1C(=O)S/C(=C\c2ccc(F)cc2)C1=O)c1cccc(S(=O)(=O)N2CCOCC2)c1`, the Potency is 13 µM (active). Consider `O=C(O)c1cc2ncc(-c3[nH]ncc3[N+](=O)[O-])cn2n1`, for which the Potency result is “inactive” and the cell number change amounted to 25.8%. For `COc1ccc(OC)c(CNC(=O)C(C)n2nc(C)c3c(C)n(-c4ccccc4)nc3c2=O)c1` (stereo not drawn) the same measures were “inactive” and -28%. For `COc1ccccc1CNC(=O)C(c1ccccc1)c1ccccc1` the same measures were “inactive” and 13.6%. As to `CCOC(=O)C1=C(C)N=c2s/c(=C\c3ccc(OCC(=O)O)c(OC)c3)c(=O)n2C1c1ccc(OC)cc1` (stereo not drawn), the Potency result was “inactive” and the cell number change is 8.11%.

Take `Cc1ccc(S(=O)(=O)N(C)c2ccc(C(=O)NCC(c3ccco3)N(C)C)cc2)cc1` (stereo not drawn): the Potency is 1.64 µM (active) and the cell number change is -16.7%. `COc1ccccc1NC(=O)N1CCCC1C(=O)NCc1ccccc1` (stereo not drawn): the Potency entry was “inactive” and the cell number change is -7.89%.

Consider `CC(=O)N1N=C(c2ccccc2OC(=O)/C=C/c2ccccc2)CC1c1ccccc1` (stereo not drawn), for which the Potency entry is “inactive”.

As for `CCCCNC(=O)COc1ccccc1C(=O)c1cc(C#N)c(=O)n(CCOC)c1`, the Potency entry is “inactive” and the cell number change was 1.51%. For `CN1CCN(c2nc3ccccn3c(=O)c2C=O)CC1` the same measures were “inactive” and 25%. Regarding `COc1ccc2c(c1)c(CC(=O)OCC(N)=O)c(C)n2C(=O)c1ccc(Cl)cc1`, the Potency entry was “inactive” and the cell number change is -0.195%. For `CCCCNCc1cc2ccccc2o1` the same measures were “inactive” and -14.5%. On to `N#C/C(=C(/O)c1ccc([N+](=O)[O-])o1)c1nc2ccccc2[nH]1`, for which the Potency result was “inactive” and the cell number change came out at -1.26%. With `CCOc1ccc(/C=C/c2nc(C#N)c(NCCCN(C)C)o2)cc1`, the Potency result was “inactive” and the cell number change was -6.82%. For `CCn1nc(NS(=O)(=O)c2ccc(NC(C)=O)cc2)c2cc3ccccc3nc21` the same measures were “inactive” and -12.4%. For `CCn1c(O)c(C(C#N)=C2N=c3ccccc3=N2)c2ccccc21` the same measures were “inactive” and 24.7%.

Regarding `O=C(NCc1ccccc1)c1cc(-c2cccc(O)c2)on1`, the Potency result was “inactive” and the cell number change was 9.36%. With `CC1CCCN(C(=O)Cn2c3ccccc3c3nc4n(c(=O)c32)CCS4)C1` (stereo not drawn), the Potency was 7.31 µM (active) and the cell number change was -9.4%. For `Cc1c(OCC(=O)NCC(O)c2ccccc2)ccc2c3c(c(=O)oc12)CCCC3` (stereo not drawn) the same measures were “inactive” and -19.4%. For `COc1cc(C(=O)NCC(=O)NC(C)CCc2ccccc2)cc(OC)c1OC` (stereo not drawn) the same measures were “inactive” and -6.74%. For the compound `O=C(O)c1cnn(-c2ccccc2)c1-c1ccncc1`, the Potency entry was “inactive”. Regarding `CC1CN(C/C(=N\O)C23CC4CC(CC(C4)C2)C3)CC(C)O1` (stereo not drawn), the Potency entry was “inactive” and the cell number change worked out at -15.5%. For `O=C(NCCC1CCCCN1S(=O)(=O)c1ccccc1)C(=O)NC1CCCC1` (stereo not drawn) the same measures were “inactive” and -1.87%. Turning to `O=C(CN1C(=O)NC2(CCc3ccccc32)C1=O)c1ccccc1` (stereo not drawn), the Potency result was “inactive” and the cell number change is 29.9%. For `CC(=O)c1cc(C(=O)Nc2ccc3ccccc3c2)c(C)o1` the same measures were “inactive” and 16%. With `Cc1ccc(NC(=O)CNc2cccc(S(=O)(=O)N3CCCCC3)c2)cc1F`, the Potency is 1.46 µM (active). Turning to `Cn1cccc1C(=O)OCC(=O)Nc1cc(C(C)(C)C)nn1-c1ccccc1`, the Potency entry was “inactive” and the cell number change was 10.4%. Regarding `Cc1ccc(Cn2nnc3c(=O)[nH]c(C4CCN(S(=O)(=O)c5ccc(F)cc5)CC4)nc32)cc1`, the Potency result is “inactive” and the cell number change was 8.95%. For `O=C(Nc1cccc([N+](=O)[O-])c1)C(=O)N1CCCCC1` the same measures were “inactive” and -20.3%.

As for `O=C(O)C1CCCN1C(=O)Oc1ccccc1` (stereo not drawn), the Potency is 23.1 µM (active) and the cell number change was 0.79%. With `Cc1cccc(N2CCN(C(=O)c3ccc(CS(=O)Cc4ccc(Cl)cc4)o3)CC2)c1C` (stereo not drawn), the Potency entry is “inactive” and the cell number change turned out to be -21%. Take `CN1/C(=C\C(=O)C(F)F)C(C)(C)c2ccccc21`: the Potency entry was “inactive”. Turning to `O=C(NCc1ccccc1)C1CCCN1C(=O)Nc1ccccc1[N+](=O)[O-]` (stereo not drawn), the Potency is 0.731 µM (active) and the cell number change is 14.7%. For `CC(=O)c1cccc(NC(=O)c2ccccc2OCc2ccc(F)cc2)c1` the same measures were “inactive” and 17.5%. Consider `O=C1CCCN1CCNC(=S)Nc1ccccc1`, for which the Potency result is “inactive” and the cell number change is -13%. For `COc1ccc(C(=O)Nc2ccccc2N2CCOCC2)cc1Br` the same measures were “inactive” and -0.289%. Regarding `CCN(/C=N/S(=O)(=O)c1ccc(Cl)cc1)CC`, the Potency entry was “inactive” and the cell number change was 6.24%. For `CCOc1c(CNc2nnnn2C)cccc1OC` the same measures were “inactive” and 15.4%. For `Cc1ccccc1-c1nnc(SCC(=O)N2CCCC2)o1` the same measures were “inactive” and 9.17%. For the compound `COc1ccc(C(C(=O)NCCC(C)C)N(CCO)C(=O)c2snc(C(N)=O)c2N)cc1` (stereo not drawn), the Potency result is “inactive” and the cell number change is -7.09%. Consider `COc1ccccc1NS(=O)(=O)c1ccc(C(=O)NCC(c2ccco2)N(C)C)cc1` (stereo not drawn), for which the Potency entry is “inactive” and the cell number change turned out to be -9.2%.

Consider `O=C(CCN1C(=O)/C(=C/c2ccco2)SC1=S)Nc1ccc(C(=O)O)c(O)c1`, for which the Potency result was “inactive” and the cell number change came out at -0.876%.

Source of the values: PubChem BioAssay AID2685 (National Center for Advancing Translational Sciences (NCATS), 2010).
